Compound activity deposited in PubChem by National Center for Advancing Translational Sciences (NCATS).
Hits are enriched below; roughly 7% of the tested compounds scored in any of these assays.
IL1B secr inh: qHTS for Inhibitors of Inflammasome Signaling: IL-1-beta AlphaLISA Primary Screen; 360,000 tested, 4.7% active; activity change, % at 57.5 µM; THP-1 LPS/ATP IL-1B secretion, AlphaLISA, 16 h; active compounds read low; in the data active means activity change below about -50%; inconclusive means mostly about -30% to -49%; further: on the % scale 0 is the no-effect control and ±100 the full control effect
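Secreted IL-1B measured by AlphaLISA bead assay after 16 h compound exposure of THP-1 cells; compounds (final up to 57.5 uM) added 1 h before LPS (250 ng/mL) and ATP (1.25 mM) stimulation; lower signal means less secretion.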
D3 antag: qHTS of D3 Dopamine Receptor Antagonist: qHTS. D(3) dopamine receptor (Homo sapiens), P35462. D3R cells, DiscoveRx beta-arrestin luminescence, antagonist mode; active compounds read low. max response, negative = inhibition, %. 360,000 tested, 2.5% active; in the data active means max response below about -50%; inconclusive means no clear call, values can overlap the other calls; further: on the % scale 0 is the no-effect control and ±100 the full control effect
Target sequence (P35462 whole entry, looked up): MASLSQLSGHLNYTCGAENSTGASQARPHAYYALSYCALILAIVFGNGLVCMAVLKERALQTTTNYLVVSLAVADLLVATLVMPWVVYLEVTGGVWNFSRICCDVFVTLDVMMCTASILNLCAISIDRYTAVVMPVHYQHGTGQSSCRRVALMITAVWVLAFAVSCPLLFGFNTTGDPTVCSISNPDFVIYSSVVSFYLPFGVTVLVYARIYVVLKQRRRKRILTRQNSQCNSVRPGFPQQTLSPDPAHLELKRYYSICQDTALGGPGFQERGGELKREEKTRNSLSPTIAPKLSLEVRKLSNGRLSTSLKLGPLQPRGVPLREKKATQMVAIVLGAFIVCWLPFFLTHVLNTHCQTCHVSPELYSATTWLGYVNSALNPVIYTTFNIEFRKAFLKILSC
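Cells plated overnight at 1500 cells/well, then exposed to library compounds with dopamine controls for 90 minutes at 37 degrees C. DiscoveRx reagent added for 30–60 minutes at room temperature; luminescence read, quantitative HTS format.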
ATXN2 expr inh: Primary qHTS for Inhibitors of ATXN expression; 360,000 tested, 0.72% active; HEK-293 ATXN2-luciferase reporter, luminescence, 24 h; Potency, µM (series often up to 57 µM), without a hit: top-dose activity change, negative = inhibition, hits mostly inhibitors; further: potency means the concentration at half of the fitted maximal effect; on the % scale 0 is the no-effect control and ±100 the full control effect; nearly all actives have a fitted effect of over 55% in size
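ATXN2-luciferase reporter cells (luciferase flanked by upstream and downstream ATXN2 gene portions) were treated 24 h at 37 °C with compounds at up to 57 uM. SteadyGlo luminescence gave expression; GF-AFC fluorescence gave viability.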
a7 integrin act: qHTS for Activators of Integrin-Mediated Alleviation for Muscular Dystrophy; AID 624291, 2012; Potency, µM (top dose mostly 38.3 µM), without a hit: at the highest dose activation, usual class: activators; alpha7betagal myoblasts, beta-gal FDG fluorescence, 48 h; 350,000 tested, 0.064% active;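 further: potency means the concentration at half of the fitted maximal effect; 100% = response of the positive control SU9516; nearly all actives have a fitted effect of over 60% in size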
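Alpha7betagal+/- myoblasts (passage 13) were plated 16-24 hr, then exposed to compounds (1:260 dilution of DMSO stock) for 48 hours at 37C. After MPER lysis, β-galactosidase reporter activity was read as FDG fluorescence (ex 480/em 540) after 30 minutes.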
DRD3 agonist: qHTS of D3 Dopamine Receptor Agonist: qHTS; D(3) dopamine receptor (Homo sapiens), P35462; D3R DiscoveRx beta-arrestin cells, luminescence, 90 min; max activation, %; 410,000 tested, 0.58% active; AID 652048, 2013; in the data active means max activation above about 30%; further: 0% is about no effect
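Agonist mode: compounds and dopamine controls were applied to plated cells for 90 min at 37 degrees C after an overnight attachment at 1500 cells/well. Luminescent read-out followed 30 - 60 minutes at room temperature with DiscoveRx detection reagent.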
ATXN viability: Viability Counterscreen for Primary qHTS for Inhibitors of ATXN expression; S2 cells (HEK-293 line with an ATXN2-luciferase reporter) viability, CellTiter-Fluor protease fluorescence, 24 h; Potency, µM (titrated, usually from 56.7 µM), actives largely listed as cytotoxic; 400,000 tested, 0.49% active; further: potency means the concentration at half of the fitted maximal effect; nearly all actives have a fitted effect of over 40% in size
An asterisk follows results filed as active; i = inactive; u = inconclusive; x = not tested or not shown; ! = a repeat was not active; [ ] = another dose, or the depositor's remark. Unless noted, the call rests on the fitted dose curve; in most records, active means well fitted curve in the direction sought with a large enough effect; inconclusive means small, poorly fitted or top-dose-only effect, or another doubt; inactive means no such curve, though single readings can be large; an effect the other way counts as inactive or inconclusive.

SMILES | IL1B secr inh | D3 antag | ATXN2 expr inh | a7 integrin act | DRD3 agonist | ATXN viability
O=C1NC(=O)C(=Cc2ccc(SC3CCCCC3)o2)C(=O)N1 | u | 14 | 18µM* | -33% | 10 | x
CCc1ccc(CNCCc2c[nH]c3ccccc23)cc1 | -52* | u | x | -4% | -19 | i
C[N+]1(C)CCCCC1COC(=O)C(O)(c1ccccc1)c1ccccc1 (centres undefined) | x | x | x | x | -5 | x
CC(C)CCNC(=O)c1c(N)n(CC2CCCO2)c2nc3ccccc3nc12 (centres undefined) | u | 12 | -25% | -51% | 3 | x
Cc1cccc(CNCCc2c[nH]c3ccccc23)c1 | -75* | -25 | u | -55% | -17 | i
O=C(/C=C/c1ccccc1)NCCc1cnc[nH]1 | 8 | 0 | 4% | 34% | 0 | i
O=C1c2cccc3cc([N+](=O)[O-])cc(c23)C(=O)N1c1ccccc1O | 18 | -10 | -34% | -29% | 9 | u
CCn1ccnc1CN1CCCC(C(=O)c2cc(C)c(OC)c(C)c2)C1 (centres undefined) | -10 | 15 | x | 0% | -9 | i
COc1ccc(OC(=O)N(C)C[C@@H]2OCc3ccccc3-c3c(n(C)c4ccccc34)C(=O)N([C@H](C)CO)C[C@@H]2C)cc1 | -11 | 0 | u | -31% | -14 | u
Oc1ccc([C@H]2CNCc3c2ccc(O)c3O)cc1O | x | x | -20% | x | 10 | u
O=C(CCc1nc(C2=CCN(Cc3cccc(Cl)c3)CC2)no1)Nc1ccccc1F | x | x | -22% | x | -14 | u
CC(=O)O[C@@]12CO[C@H]1C[C@H](O)[C@@]1(C)C(=O)[C@H](O)C3=C(C)[C@@H](O)C[C@@](O)([C@@H](OC(=O)c4ccccc4)[C@@H]21)C3(C)C | x | x | -7% | x | x | x
N[C@@H]1C[C@H]1c1ccccc1 | 22 | -3 | 3% | x | -39 | i
COc1cc2c3cc1Oc1c(OC)c(OC)cc4c1[C@H](Cc1ccc(cc1)Oc1cc(ccc1O)C[C@H]3N(C)CC2)N(C)CC4 | -2 | 0 | -11% | -20% | -3 | 14µM*
c1cnc(OCCN2CC2)cn1 | -2 | 16 | -13% | u | 13 | i
CN1CCCN(C(=O)COc2cccc(C(F)(F)F)c2)CC1 | 8 | -89* | 5% | 8% | 2 | i
c1cc2c(cc1[C@H]1OC[C@H]3[C@H]1CO[C@H]3c1ccc3c(c1)OCO3)OCO2 | x | x | 4% | x | x | x
O=C(CCn1c(=O)oc2ccccc21)N1CCN(c2ccccc2Cl)CC1 | 10 | -13 | -9% | -4% | 2 | u
CC1=CC(=O)C2=C(C)C[C@H](O)[C@@H]3[C@H](OC(=O)[C@H]3C)[C@@H]12 | -79* | -2 | 1% | x | -7 | i
CCc1ccccc1NC(=O)CN1CCN(C(=O)COc2ccccc2C#N)CC1 | 17 | 7 | x | -33% | 2 | i
CC1CC(C)CC(C)C(O)C(C#N)=CC=CCC(C2CCCC2C(=O)O)OC(=O)CC(O)C(C)C1 (centres undefined) | -103* | 5 | 0.75µM* | -54% | 0 | u
Cc1nc2ccccc2c(=O)n1-c1ccccc1Cl | x | x | -26%[116 µM] | x | 8 | u
O=C1NCN(c2ccccc2)C12CCN(C(c1ccnc3ccccc13)c1nnnn1Cc1ccccc1)CC2 (centres undefined) | -51* | -4 | -20% | x | -5 | u
COc1ccc(CN2CCCC(C(=O)c3cccc(Cl)c3)C2)cc1 (centres undefined) | -12 | -73* | x | -19% | -19 | u
O=c1[nH]c(CN2CC=C(c3ccccc3)CC2)nc2scc(-c3ccccc3)c12 | 41 | -7 | x | -22% | 68* | i
SMILES | IL1B secr inh | D3 antag | ATXN2 expr inh | a7 integrin act | DRD3 agonist | ATXN viability
NCC(O)c1cc(O)c(O)cc1F (centres undefined) | 1 | 22 | 5% | x | 176* | i
Cc1cc(Cl)ccc1C(=O)C1CCCN(C2CCSCC2)C1 (centres undefined) | -28 | -76* | -20% | 13% | -25 | i
ClCCN1CCN(c2ccnc3cc(Cl)ccc23)CC1 | -50* | u | -19% | 7% | -18 | i
Fc1cccc(CNCCc2c[nH]c3ccccc23)c1 | u | -13 | x | -25% | -18 | i
CC(C)OC(=O)c1cc(C(=O)c2cc(Cl)ccc2O)coc1=N | -1 | 16 | -35% | -15% | 3 | u
CN(C)C(=O)Oc1ccc2c(c1)O/C(=C\c1cccc(Cl)c1)C2=O | -61* | -10 | 36% | -24% | 5 | i
COc1ccc2c3c1O[C@H]1[C@@H](O)C=C[C@H]4[C@@H](C2)N(C)CC[C@@]341 | x | x | u | x | -4 | 14µM*
CCOC(=O)c1ccc(-[n+]2c(-c3ccccc3)cc(-c3ccccc3)cc2-c2ccccc2)cc1 | -99* | 89 | 0% | -47% | 5 | u
Oc1cc2c(cc1CN1CCN(c3ccc(F)cc3)CC1)OCO2 | -1 | -66* | -1% | -14% | -24 | i
CCN1C[C@@]2(COC)C3[C@@H](OC)[C@H]4[C@@H]1[C@@]3(C1C[C@H]3[C@H](OC(=O)c5ccccc5)C1[C@]4(OC(C)=O)C[C@H]3OC)[C@@H](OC)C[C@H]2O (some centres undefined) | 3 | 0 | -9% | 4% | 5 | i
Cc1ccc(CN2CCN(C)CC2)c(C)c1 | -7 | -16 | x | 6% | 2 | x
CN1CCN(S(=O)(=O)c2cnc(Cl)c(Br)c2)CC1 | -97* | 0 | 13% | -51% | -1 | i
CC(=O)Nc1ccc(CC(=O)N2CCN(Cc3ccccc3)CC2)cc1 | -13 | -17 | -2% | 21% | -12 | i
Cc1ccc(-c2c(C(=O)O)c(C(=O)O)c3n2CSC3)cc1 | 3 | 29 | x | -47% | 14 | i
CCOP(=O)(OCC)C(NC(=O)c1ccc(C)cc1)=C(Cl)Cl | 26 | 3 | -1% | -17% | 0 | i
CC(C)(O)/C=C/C(=O)[C@](C)(O)C1[C@H](O)C[C@@]2(C)C3CC=C4C(C[C@H](O)[C@@H](O)C4(C)C)[C@]3(C)C(=O)C[C@]12C (some centres undefined) | -87* | 87 | u | -11% | 3 | u
COC(=O)C(O)(c1ccc(NC(=O)c2cccs2)cc1)C(F)(F)F (centres undefined) | 0 | -62* | x | -13% | -16 | i
COC(=O)c1ccc(CN2CCN(Cc3ccccc3)CC2)cc1 | 8 | -81* | -10% | 17% | -74 | i
